Source: PubChem (several laboratories)
Sampled rows, rich in hits. Any-hit rate of the full collection: about 2.4%.
A3A deaminase: inhibitors of human APOBEC3A DNA deaminase | recombinant A3A, FAM/TAMRA ssDNA deamination fluorescence | AID 493011 | inhibition, % at 20 µM | 330,000 compounds, 0.41% hits;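 active = at least 40% inhibition at 20 µM here, with at most 30% in a related deaminase screen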
Target sequence (P31941 whole entry, looked up): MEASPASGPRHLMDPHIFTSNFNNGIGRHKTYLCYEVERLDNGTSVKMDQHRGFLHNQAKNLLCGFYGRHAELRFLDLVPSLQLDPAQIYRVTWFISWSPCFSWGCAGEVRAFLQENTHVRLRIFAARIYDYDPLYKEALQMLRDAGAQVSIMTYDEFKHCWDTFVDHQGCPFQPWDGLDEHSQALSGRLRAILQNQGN
A3G deaminase: APOBEC3G (human) deaminase inhibition; 330,000 compounds, 0.28% hits; AID 493012; inhibition, % at 20 µM; Q9HC16; recombinant A3G, ssDNA deamination FAM/TAMRA fluorescence;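 active = inhibition of at least 40% at 20 µM, with no more than 30% in the related APOBEC3A deaminase screen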
Target sequence (Q9HC16 whole entry, looked up): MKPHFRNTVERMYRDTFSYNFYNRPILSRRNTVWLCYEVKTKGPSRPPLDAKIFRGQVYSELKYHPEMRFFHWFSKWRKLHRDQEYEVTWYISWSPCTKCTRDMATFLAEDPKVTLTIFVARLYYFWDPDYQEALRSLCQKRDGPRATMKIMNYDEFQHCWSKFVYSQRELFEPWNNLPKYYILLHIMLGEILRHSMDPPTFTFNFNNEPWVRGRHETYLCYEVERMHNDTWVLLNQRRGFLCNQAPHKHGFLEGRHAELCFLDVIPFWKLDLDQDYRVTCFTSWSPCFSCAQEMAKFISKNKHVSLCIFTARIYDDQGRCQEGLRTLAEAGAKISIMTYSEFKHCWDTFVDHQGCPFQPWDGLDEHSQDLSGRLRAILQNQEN
M18AAP inhibitor: PfM18AAP enzyme inhibition. recombinant PfM18AAP, H-Glu-NHMec fluorogenic cleavage. inhibition, % at 7.35 µM. 290,000 compounds, 1.2% hits. AID 1822;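 active = inhibition above the campaign mean inhibition over all tested compounds plus 3 SD, cut at about 28% in these data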
CR mimetic SO: caloric restriction mimetics inhibiting age-related superoxide in yeast; 330,000 compounds, 0.18% hits; superoxide response (% of plate mean), % at 10 µM; S. cerevisiae aged cells, superoxide DHE fluorescence; hits give low values;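 active = superoxide response under a set limit, about three screen SD below normal, cut at about 65% in these data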;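 also: yeast aged for seven days with compound at 30 °C before DHE staining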
PfGluPho inh: PfG6PD (Plasmodium falciparum) enzyme inhibition; inhibition, % at 20 µM; AID 504690; PfGluPho enzyme, NADPH resazurin-diaphorase fluorescence; 350,000 compounds, 0.78% hits;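 active = inhibition reaching at least a set limit at 20 µM in the primary screen, cut at about 59% in these data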
PfGluPho conf: confirmation of Plasmodium falciparum G6PD inhibitors | shares compounds with PfGluPho inh | inhibition, % at 20 µM | recombinant PfGluPho, NADPH-diaphorase-resazurin fluorescence | 2,400 compounds, 34% hits | AID 504753;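 active = inhibition of at least 50% at 20 µM in any single replicate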
Diaph ctr 10uM: inhibits diaphorase or oxidizes, flagging false PfG6PD hits | shares compounds with PfGluPho inh | diaphorase-coupled resazurin reduction, fluorescence, NADPH 10 uM | inhibition, % at 20 µM | 820 compounds, 39% hits | AID 504862;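 active = average inhibition reaching 50% or more with the compound at 20 µM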;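 also: resorufin red fluorescence formed as diaphorase reduces resazurin using NADPH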
Diaphorase 30uM: counter-screen for P. falciparum G6PD inhibitors: diaphorase inhibitors, oxidizers; AID 504863; inhibition, % at 20 µM; shares compounds with PfGluPho inh; Diaphorase/resazurin coupled assay, resorufin fluorescence, 30 uM NADPH; 820 compounds, 29% hits;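 active = inhibition averaging 50% or more, tested at 20 µM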
Numbers stand for hits; 0 = inactive; - = no result shown.

SMILES | A3A deaminase | A3G deaminase | M18AAP inhibitor | CR mimetic SO | PfGluPho inh | PfGluPho conf | others
CCN1CCCC1CNC(=O)c1ccc2c(c1)NC(=O)/C(=C\c1ccc(C)cc1)S2 (stereo unspecified) | 0 | 0 | 0 | 0 | 117 | 104 | Diaph ctr 10uM=0;Diaphorase 30uM=0
CCc1cccc(C)c1NC(=O)CCCN1C(=O)CN(C)C1=O | 0 | 0 | - | 0 | 0 | -
C=CCN(CC=C)C(=S)NC(=O)c1ccc([N+](=O)[O-])cc1 | 0 | 0 | 0 | 0 | 86 | 0
O=C(Nc1nnc(C(F)(F)F)s1)c1ccc(Br)s1 | 0 | 0 | 0 | 0 | 85 | 72 | Diaph ctr 10uM=65;Diaphorase 30uM=52
CCSc1nnc(NC(=O)c2ccc3c(c2)OCO3)s1 | 0 | 0 | 0 | 0 | 85 | 74 | Diaph ctr 10uM=68;Diaphorase 30uM=68
CCS(=O)(=O)N1CCN(c2ccc([N+](=O)[O-])c(NC(C)c3ccccc3)c2)CC1 (stereo unspecified) | 0 | 0 | 0 | 0 | 78.0 | 54.4 | Diaph ctr 10uM=0;Diaphorase 30uM=0
CCC(C)c1ccccc1NC(=O)COC(=O)c1ccc2c(c1)S(=O)(=O)c1ccccc1C2=O (stereo unspecified) | 0 | 0 | 0 | 0 | 0 | -
Cc1cc(C)cc(C(=O)N2CC(=O)Nc3ccccc32)c1 | 0 | 0 | 0 | 0 | 0 | -
O=S(=O)(NNc1ncc(C(F)(F)F)cc1Cl)c1ccc(F)cc1F | 0 | 0 | - | 0 | 65 | 0
CN(C)S(=O)(=O)c1cccc(-c2cn3cc(Cl)ccc3n2)c1 | 0 | 0 | 0 | 0 | 0 | -
COc1ccc(N)cc1-n1c(C)ccc1C | 0 | 0 | 0 | 0 | 78.2 | 0
CCOc1cc(C2CC(=O)N3CN(C4CCCCC4)CSC3=C2C#N)ccc1O (stereo unspecified) | 0 | 0 | 31 | 0 | 76 | 0
Cc1ccc(NS(=O)(=O)c2ccc3c(c2)NC(=O)CCS3)c(C)c1 | 0 | 0 | 0 | 0 | 0 | -
CC(C(=O)NCCN1C(=O)S/C(=C\c2cccnc2)C1=O)N1C(=O)c2ccccc2C1=O (stereo unspecified) | 0 | 0 | 0 | 0 | 0 | -
CCSc1nnc(NC(=O)c2ccccc2)s1 | 0 | 0 | 0 | 0 | 62 | 0
CCCC(C)C(=O)Nc1cc(S(=O)(=O)N2CCCCC2)ccc1N1CCOCC1 (stereo unspecified) | 0 | 0 | - | 0 | 0 | -
CCn1c2ccccc2c2nc3cc(S(=O)(=O)N4CCOCC4)ccc3nc21 | - | - | 0 | - | 100 | 61 | Diaph ctr 10uM=0;Diaphorase 30uM=0
O=C(CSc1nc2ccccc2o1)N/N=C/c1ccccc1 | 0 | 0 | 0 | 0 | 69 | 68 | Diaph ctr 10uM=61;Diaphorase 30uM=52
CCN1CCC(O)(C(C(=O)O)c2ccccc2)CC1 (stereo unspecified) | - | - | - | - | 0 | -
COC(=O)c1ccc(CNC(=O)Cn2cnc3c(SC)nc(N)nc32)cc1 | 0 | 0 | - | 0 | 0 | -
O=C(CC1CCCC1)N1CCN(S(=O)(=O)c2cccc(F)c2)CC1 | - | - | - | - | 0 | -
c1ccc(-c2nnc3nc(N4CCCCC4)nc(N4CCCCC4)n23)cc1 | - | - | - | - | 0 | -
Cc1cccc(C(=O)Oc2ccc(/C=N/NC(=O)c3ccncc3)cc2)c1 | 0 | 0 | 0 | 0 | 0 | -
COc1ccccc1CNC(=O)c1cc(-c2ccccc2)n(Cc2cc(C)no2)n1 | 0 | 0 | - | 0 | 0 | -
O=C(CN1CCN(c2ccc(O)cc2)CC1)Nc1ccc2c(c1)OCCCO2 | 0 | 0 | - | 0 | 79 | 0
SMILES | A3A deaminase | A3G deaminase | M18AAP inhibitor | CR mimetic SO | PfGluPho inh | PfGluPho conf | others
CC(C)C(=O)Nc1cc(S(=O)(=O)N2CCOCC2)ccc1N1CCCCC1 | 0 | 0 | - | 0 | 61 | 0
CCCNC(=O)CN1C(=O)COc2ccc(S(=O)(=O)N3CC(C)CC(C)C3)cc21 (stereo unspecified) | 0 | 0 | 0 | 0 | 0 | -
COc1ccc(N)c2c1C(=O)c1ccccc1C2=O | - | - | 0 | 0 | 0 | -
N#Cc1ccccc1NC1=CC(=O)CCC1 | 0 | 0 | 0 | 0 | 0 | -
CCn1c(SCc2nc3scc(-c4ccccc4)c3c(=O)[nH]2)nnc1-c1cccs1 | 0 | 0 | 0 | 0 | 0 | 49 | Diaph ctr 10uM=0;Diaphorase 30uM=0
O=C1Nc2cc(C(=O)NCCCN3CCCC3)ccc2S/C1=C/c1ccccc1F | 0 | 0 | 0 | 0 | 0 | -
CCOC(=O)c1cnc(-c2ccccc2)nc1Oc1ccc(Cl)cc1 | 0 | 0 | 0 | 0 | 0 | -
COc1ccc(CCC(=O)OCC(=O)NC2CCCC2)cc1OC | - | - | - | - | 0 | -
O=C(N/C(=C\c1ccco1)C(=O)N1CCCC1CO)c1ccccc1 (stereo unspecified) | 0 | 0 | 0 | 0 | 0 | -
Cc1ccc(C2=CSC3=NCCN23)c(C)c1 | 0 | 0 | 0 | 0 | 63 | 0
CCN1C(=O)[C@H]2[C@@H](c3ccc(C)cc3)N[C@]3(CCCN(Cc4ccc(Cl)cc4)C3=O)[C@H]2C1=O | - | - | - | - | 0 | -
N#CC[C@H](Cc1ccccc1)N1CCN(Cc2ccccc2)CCC1=O | 0 | 0 | 0 | 0 | 0 | -
C(=N\NC1=Nc2cccc3cccc1c23)/c1ccccn1 | - | - | 0 | - | 65 | 0
O=C(O)CC1(CC(=O)NCc2cc(F)cc3c2OCOC3)CCCCC1 | 0 | 0 | 0 | 0 | 0 | -
Cc1ccc(NC(=O)c2cc([N+](=O)[O-])ccc2N2CCOCC2)cc1S(=O)(=O)N(C)C | 0 | 0 | 0 | 0 | 78 | 0
C[C@@H]1CN([C@@H](C)CO)C(=O)c2cc(C#CC3CCCCC3)cnc2O[C@@H]1CN(C)S(=O)(=O)c1ccc(F)cc1 | - | - | - | - | 66 | 0
CCOC(=O)c1sc(=S)n(-c2ccc(F)c(F)c2)c1N | 0 | 0 | 0 | 0 | 0 | -
N#Cc1cc(-c2ccccc2)nn1-c1ccccc1 | 0 | 0 | 0 | 0 | 80 | 0
Cc1ccc(C(=O)N2CCN(S(=O)(=O)c3ccc(C)c([N+](=O)[O-])c3)C2)cc1 | 0 | 0 | 0 | 0 | 0 | -
Cc1ccc(S(=O)(=O)NCC(=O)OC(C)C(=O)NC(=O)NC2CCCCC2)cc1C (stereo unspecified) | 0 | 0 | - | 0 | 0 | -
O=C(c1ccccc1)c1c[nH]c(C(=O)NNc2ccccc2)c1 | 0 | 0 | 0 | 0 | 69 | 0
CC1=C(C(=O)N(C)C)CC(CC(=O)NCc2cccs2)C(=O)N1CCCN1CCCC1=O (stereo unspecified) | - | - | - | - | 0 | -
COc1ccc(S(=O)(=O)/N=C2\C=C(Nc3ccc(O)cc3)C(=O)c3ccccc32)cc1 | 0 | 0 | 0 | 0 | 109 | 52 | Diaph ctr 10uM=0;Diaphorase 30uM=0
COc1cc(N)c2ncsc2c1 | - | - | - | - | 69 | 72 | Diaph ctr 10uM=0;Diaphorase 30uM=0
O=C(Oc1ccc(Oc2ccccc2)cc1)N1CCC(O)CC1 | 0 | 0 | 0 | 0 | 0 | -
SMILES | A3A deaminase | A3G deaminase | M18AAP inhibitor | CR mimetic SO | PfGluPho inh | PfGluPho conf | others
O=c1c2cc(F)ccc2sn1-c1ccccc1Cl | - | - | - | - | 123 | 110 | Diaph ctr 10uM=0;Diaphorase 30uM=0
Cc1cc(-c2ccc(N=Nc3c(S(=O)(=O)O)cc4cc(S(=O)(=O)O)cc(N)c4c3O)c(C)c2)ccc1N=Nc1c(S(=O)(=O)O)cc2cc(S(=O)(=O)O)cc(N)c2c1O | 0 | 0 | - | 0 | - | -
S=c1[nH]nc(Cc2ccccc2)n1-c1cccc2ccccc12 | 0 | 0 | 0 | 0 | 0 | -
Cc1cc(C(=O)Cn2cnc3ccc(Cl)cc3c2=O)c(C)n1C1CC1 | - | - | - | - | 0 | -
CN1CCSc2ccc(C(=O)NCc3cccc(F)c3)cc21 | 0 | 0 | 0 | 0 | 69 | 0
CN(C)C(=O)c1ccc(NC(=O)c2cc(-c3ccco3)nc3ccccc23)cc1 | 0 | 0 | 0 | 0 | 0 | -
